TDP1 cell noCPT – qHTS for Inhibitors of human tyrosyl-DNA phosphodiesterase 1 (TDP1): qHTS in cells in absence of CPT; DT40 Tdp1-/- hTDP1 cells, no CPT, ATP luminescence, 48 h; Potency, µM (titrated, usually from 46.2 µM), for the others: at the top dose activity change, negative = growth inhibition, actives largely listed as inhibitors; 420,000 tested, 15% active; note: potency is the fitted concentration of half-maximal effect; nearly all actives have a fitted effect of over 55% in size
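No-CPT arm: Tdp1-/-;hTDP1 DT40 cells (400/well) plus compounds, incubated ≥48 hr at 37 °C. Readout CellTiter-Glo luminescence.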
DT40 TDP1 CPT – DT40-hTDP1 cell growth loss with CPT; Potency, µM (titrated, usually from 46.2 µM), without a hit: at the top dose activity change, negative = growth inhibition, usual class: inhibitors; 420,000 tested, 12% active; chicken DT40 Tdp1-/-;hTDP1 cells + 20 nM CPT, ATP luminescence, 48 h; note: potency is the fitted concentration of half-maximal effect; nearly all actives have a fitted effect of over 55% in size
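Cell growth measured by CellTiter-Glo luminescence after a minimum 48 h, 37 C compound exposure with 20 nM CPT in Tdp1-knockout DT40 cells stably expressing hTDP1, seeded 400/well; qHTS titration format.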
IL1B secr inh – inhibitors of inflammasome signaling (IL-1 beta secretion) | THP-1 LPS/ATP IL-1B secretion, AlphaLISA, 16 h; hits give low values | activity change, % at 57.5 µM | 360,000 tested, 4.7% active; in the data active = activity change below about -50%; inconclusive = mostly about -30% to -49%
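Secreted IL-1B measured by AlphaLISA bead assay after 16 h compound exposure of THP-1 cells; compounds (final up to 57.5 uM) added 1 h before LPS (250 ng/mL) and ATP (1.25 mM) stimulation; lower signal means less secretion.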
HT1080NT lethal – kills 2HG-producing HT-1080-NT fibrosarcoma cells. Potency, µM (highest dose often 46.1 µM), without a hit: at the top dose activity, negative = less viability, hits mostly cytotoxic. 360,000 tested, 1.6% active. AID 686970. HT-1080-NT fibrosarcoma viability, CellTiter-Glo ATP luminescence, 48 h;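 note: NT is the 2HG producing partner of a matched IDH1 knockdown line; potency is the fitted concentration of half-maximal effect; 0% = DMSO-treated cells and -100% = media-only wells without cells; nearly all actives have a fitted effect of over 55% in size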
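Viability by CellTiter-Glo luminescence after 48 h compound exposure at 37C of HT-1080-NT cells (750/well, RPMI, 5% FBS). % activity scaled between DMSO wells and medium-only wells, then curve-fitted and categorized by curve class.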
HT1080 IDH1KD tx – HT-1080 IDH1 knockdown cell toxicity (counter line). 360,000 tested, 2% active. Potency, µM (series often up to 46.1 µM), for the others: top-dose activity, negative = toxicity, hits mostly cytotoxic. HT-1080 IDH1 knockdown viability, ATP luminescence, 48 h. AID 686971;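 note: potency is the fitted concentration of half-maximal effect; 0% = DMSO wells and -100% = cell-free medium wells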
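Viability of IDH1-knockdown HT-1080 fibrosarcoma cells was assessed by CellTiter-Glo after 48 h at 37 °C with titrated compound; concentration-effect curves were classified by fit quality and response size.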
ALOX12 inh – inhibitors of human 12S-lipoxygenase ALOX12; P18054; purified 12hLO, xylenol orange hydroperoxide absorbance; Potency, µM (highest dose often 108 µM), without a hit: at the highest dose activity change, negative = inhibition, hits mostly inhibitors; 580,000 tested, 1.1% active; note: potency is the fitted concentration of half-maximal effect
Target sequence (P18054 whole entry, looked up): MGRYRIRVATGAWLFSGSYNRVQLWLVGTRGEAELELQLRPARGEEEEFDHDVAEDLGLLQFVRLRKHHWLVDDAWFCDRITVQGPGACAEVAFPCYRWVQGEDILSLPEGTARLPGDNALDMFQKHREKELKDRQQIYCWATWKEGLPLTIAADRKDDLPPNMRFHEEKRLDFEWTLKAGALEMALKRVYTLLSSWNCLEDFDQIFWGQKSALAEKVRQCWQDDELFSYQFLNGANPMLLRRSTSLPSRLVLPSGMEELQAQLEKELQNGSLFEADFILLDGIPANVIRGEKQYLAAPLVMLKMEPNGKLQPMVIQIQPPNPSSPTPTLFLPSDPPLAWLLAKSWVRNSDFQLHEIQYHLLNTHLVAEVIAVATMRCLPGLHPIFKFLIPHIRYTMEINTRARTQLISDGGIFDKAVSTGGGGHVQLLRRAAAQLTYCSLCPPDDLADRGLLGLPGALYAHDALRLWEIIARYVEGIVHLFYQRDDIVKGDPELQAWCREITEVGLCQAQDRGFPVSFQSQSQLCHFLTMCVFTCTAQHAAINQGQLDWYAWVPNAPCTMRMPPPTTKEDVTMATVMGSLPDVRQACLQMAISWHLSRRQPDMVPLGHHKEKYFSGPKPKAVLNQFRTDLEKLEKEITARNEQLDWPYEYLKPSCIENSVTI
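Purified human 12hLO (150 nM final) in 25 mM Hepes, 0.01% Triton X-100, pH 7.0 was preincubated 15 min at room temperature with compound. Then 40 uM arachidonic acid was added, 30 min. Hydroperoxide was read by Fe-XO absorbance ratio 573/405 nm.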
The depositor's hits bear a star. The sample as a whole holds a higher share of hits than the screen did. Unless noted, calls come from the whole dose curve; as a rule, active = well fitted curve in the direction sought with a large enough effect; inconclusive = small, poorly fitted or top-dose-only effect, or another doubt; inactive = no such curve, though single readings can be large; an effect the other way counts as inactive or inconclusive. Unless noted, % is set by controls: 0 for no effect and ±100 for the full control effect.

Results for Cc1ccc(CNC(C)CN2CCCCC2)cc1 (stereo unspecified) ?
ALOX12 inh: -29%

How did O=C(/C=C/c1cccc([N+](=O)[O-])c1)c1ccc(-c2ccccc2)cc1 do in these assays?
ALOX12 inh: 5%

What do the screens show for `Cc1ccc(Cl)c(NC(=O)CCl)c1Cl`?
TDP1 cell noCPT: inconclusive; DT40 TDP1 CPT: inconclusive; IL1B secr inh: -91*; HT1080NT lethal: -27%; HT1080 IDH1KD tx: -10%; ALOX12 inh: 1%

What do the screens show for `CCc1ccccc1Nc1nn2c(=O)c3ccc(C(=O)NCc4ccccc4OC)cc3nc2s1`?
TDP1 cell noCPT: inconclusive; DT40 TDP1 CPT: 12µM*; ALOX12 inh: -19%

How did CCc1nnc(NC(=O)Cc2coc3cc(C)c(C(C)C)cc23)s1 do in these assays?
ALOX12 inh: -20%

What do the screens show for `O=C(COc1cccnc1[N+](=O)[O-])c1ccc(Cl)s1`?
TDP1 cell noCPT: 16µM*; DT40 TDP1 CPT: 16µM*; IL1B secr inh: -11; HT1080NT lethal: 13%; HT1080 IDH1KD tx: 2%; ALOX12 inh: 40µM*

What do the screens show for `Cc1cccc(C)c1OCc1cc(C(=O)N2CCC(c3ccccc3)CC2)no1`?
TDP1 cell noCPT: inconclusive; DT40 TDP1 CPT: inconclusive; IL1B secr inh: inconclusive; HT1080NT lethal: -3%; HT1080 IDH1KD tx: -1%; ALOX12 inh: inconclusive

Results for Cc1nn2c(=O)cc(CSc3nnc(-c4cccc(Cl)c4)o3)nc2s1 ?
ALOX12 inh: 7%

Results for Cc1cccc(-n2[nH]c3c4c(ccc3c2=O)C(=O)c2ccccc2C4=O)c1 ?
TDP1 cell noCPT: inconclusive; DT40 TDP1 CPT: 21µM*; IL1B secr inh: -27; HT1080NT lethal: -2%; HT1080 IDH1KD tx: -2%; ALOX12 inh: -6%

What do the screens show for `COc1cc(C(=O)O/N=C(\N)Cc2ccc([N+](=O)[O-])cc2)cc(OC)c1OC`?
TDP1 cell noCPT: 15µM*; DT40 TDP1 CPT: 3.7µM*; IL1B secr inh: -3; HT1080NT lethal: inconclusive; HT1080 IDH1KD tx: inconclusive; ALOX12 inh: 7%

Results for c1ccc(-c2nnc3sc(-c4cc5ccccc5o4)nn23)cc1 ?
TDP1 cell noCPT: inconclusive; DT40 TDP1 CPT: 16µM*; IL1B secr inh: -29; HT1080NT lethal: 18%; HT1080 IDH1KD tx: inconclusive; ALOX12 inh: 5%

How did CN1CCc2cc(O)c(O)cc2C(c2ccccc2)C1 (stereo unspecified) do in these assays?
TDP1 cell noCPT: inconclusive; DT40 TDP1 CPT: -12%; IL1B secr inh: -22; HT1080NT lethal: 11%; HT1080 IDH1KD tx: -2%; ALOX12 inh: inconclusive

How did CN=c1scc(C)n1/N=C/c1ccc(O)cc1O do in these assays?
TDP1 cell noCPT: inconclusive; DT40 TDP1 CPT: inconclusive; IL1B secr inh: -3; HT1080NT lethal: -14%; HT1080 IDH1KD tx: -20%; ALOX12 inh: 6%

What do the screens show for `COc1ccc(C)cc1-n1nnnc1SCc1noc(CC(C)C)n1`?
ALOX12 inh: -19%

Screens as filed in PubChem.
